Experimental data reported in PubChem BioAssay AID1259374 (The Scripps Research Institute Molecular Screening Center, 2018).
Hit rate of the full screen: of about 650,000 compounds, about 5,900 (0.91%) were called active. The full list was thinned out, with actives kept by preference. Unmarked numbers belong to inactive results. No stated cut-off is given here; in the data, active means inhibition above about 50%; inactive means the rest.

Molecular target: Microphthalmia-associated transcription factor (Homo sapiens) (UniProt O75030)
Sequence (O75030 whole entry, looked up): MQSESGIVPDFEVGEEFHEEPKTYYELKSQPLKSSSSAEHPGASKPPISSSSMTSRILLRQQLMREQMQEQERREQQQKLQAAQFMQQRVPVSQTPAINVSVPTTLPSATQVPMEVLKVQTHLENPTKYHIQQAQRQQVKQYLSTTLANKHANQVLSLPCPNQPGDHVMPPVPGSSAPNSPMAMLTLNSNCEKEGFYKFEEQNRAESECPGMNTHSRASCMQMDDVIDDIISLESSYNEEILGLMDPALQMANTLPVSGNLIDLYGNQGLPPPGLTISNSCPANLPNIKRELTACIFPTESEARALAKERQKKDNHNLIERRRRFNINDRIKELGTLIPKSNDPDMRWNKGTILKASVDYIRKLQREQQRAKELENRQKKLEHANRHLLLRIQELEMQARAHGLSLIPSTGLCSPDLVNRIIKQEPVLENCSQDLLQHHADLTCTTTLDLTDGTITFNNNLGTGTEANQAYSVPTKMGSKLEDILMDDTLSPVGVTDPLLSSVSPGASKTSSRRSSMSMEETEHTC
Experiment: MITF inhibitors, primary screen, biochemical, AlphaScreen, human (AID 1259374);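 further: 0% = vehicle wells with protein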
Settings: AlphaScreen MITF homodimerization, bead proximity signal; at 2.6 µM; hits give high values

| Compound | inhibition |
| --- | --- |
| CCOc1ccc(CN2CCN(Cc3ccc(OC)c(OCC)c3)CC2)cc1 | 9.84% |
| O=c1c2ccccc2[nH]c(=S)n1NS(=O)(=O)c1ccccc1 | 0.19% |
| CCCCCCOC(=O)c1ccc(-c2ccc(-c3ccc(C(=O)OCCCCCC)cc3)cc2)cc1 | 14.5% |
| O=C(NCCc1ccc(F)cc1)c1ccc(Br)o1 | -9.44% |
| Cc1nnc2n1NC(c1ccc(F)cc1)C(C(=O)Nc1ccccc1C(F)(F)F)S2 (stereo not drawn) | -7.82% |
| Cc1cccc(N2CC(O)=C(c3nc4ccccc4c(=O)[nH]3)C2=N)c1C | -2.19% |
| Cc1cc(N2CCOCC2)ccc1/C=C1\C(=O)NC(=S)N(c2ccccc2)C1=O | -14.9% |
| CCOC(=O)C1CCN(Cc2ccccc2F)CC1 | 26.1% |
| CC(C)(C)c1ccc(OCC(=O)OCC(=O)Nc2sc3c(c2C(N)=O)CCC3)cc1 | 0.98% |
| CCCCC(=O)N1CCN(c2ccccc2OCC)CC1 | -2.97% |
| Oc1c(CN2CCCC2)cc(COCc2ccccc2)c2cccnc12 | 74.4% (active) |
| C/C(N)=C(/C#N)C(=O)CSc1cccc[n+]1[O-] | -1.32% |
| CC(C)[C@@H](C(=O)OCC(=O)Nc1cccnc1Cl)N1C(=O)c2ccccc2C1=O | -1.46% |
| CCN1CCN(S(=O)(=O)c2ccc(Br)c(OC)c2)CC1 | -5.44% |
| CCN1CCN(CCOCCOc2ccc([N+](=O)[O-])cc2)CC1 | 72% (active) |
| COc1ccc(/C(O)=C/c2nc3cc(C)ccc3oc2=O)cc1OC | 3.89% |
| CC(=O)Nc1ccc(C(=O)N/N=C/c2cccc(C)n2)cc1 | 9.97% |
| Cc1nc(-c2cncc(Br)c2)cc(N2CCC(O)CC2)n1 | 3.37% |
| COc1cccc(CN2CCN(Cc3ccc(C(F)(F)F)cc3)CC2)c1OC | 77.8% (active) |
| COc1cccc(OC)c1C(=O)N1CCN(Cc2ccccc2F)CC1 | 55.7% (active) |
| CC(C)C(=O)Nc1ccc(CN2CCOCC2)cc1 | 1.55% |
| O=C(Nc1cccc(Cl)c1N1CCN(Cc2ccco2)CC1)c1ccc(Br)o1 | -6.95% |
| COc1cc(/C=C2/NC(=O)N(c3ccccc3)C2=O)cc(OC)c1O | -14.5% |
| COc1cccc(/C=N/Nc2nc(=O)[nH]nc2C)c1OC | 35% |
| CC(C)C(Nc1nc(N2CCC[C@H]2C(=O)O)ccc1[N+](=O)[O-])C(=O)O (stereo partly drawn) | 4.19% |

| Compound | inhibition |
| --- | --- |
| CCNC(=S)NNC(=O)c1cccc(S(=O)(=O)Nc2ccc(C)cc2C)c1 | 6.71% |
| Cc1ccc(C(C)(C)C)c(OCCCNCCO)c1 | 18.8% |
| COc1ccc(CN2CCC(C(=O)N3CCN(Cc4ccccc4)CC3)CC2)cc1 | 52% (active) |
| Nc1nc(NCCO)cc(Nc2ccc(C(F)(F)F)cc2)n1 | -1.49% |
| CC(CCn1cccn1)NC(=O)CCc1nnc(-c2ccccc2)o1 (stereo not drawn) | 1.03% |
| COc1cccc(CN2CCN(Cc3ccc(SC)cc3)CC2)c1OC | 41% |
| COc1ccc(CN2CCN(Cc3cccc(Br)c3)CC2)c(OC)c1 | 72.2% (active) |
| CCOC(=O)c1cc(-c2ccc(O)c(OC)c2)no1 | -12.8% |
| NS(=O)(=O)c1ccc(O)c2ccccc12 | 13.7% |
| COc1ccc(CN2CCN(C(=O)c3ccc(F)cc3)CC2)cc1OC | 6.68% |
| COc1ccc(S(=O)(=O)N(C)CC(=O)Nc2ccc(F)cc2F)cc1OC | -13.8% |
| Cc1nc(CSc2ccc(-c3ccco3)nn2)cs1 | 5.98% |
| COc1ccc(CN2CCN(Cc3cccnc3)CC2)cc1OCc1ccccc1 | 75.8% (active) |
| CC(C)NC(=O)Cn1nc(SCc2ccccn2)nc1N | 2.01% |
| CCc1ccccc1NC(=O)c1ccc(F)c(S(=O)(=O)NCc2ccc3c(c2)OCO3)c1 | 10.2% |
| CCOc1ccc(-c2ccc(C)c(NC(=O)c3cccs3)c2)nn1 | 0.28% |
| Cc1ccccc1OCc1nnc(SCC(=O)NC(C)(C)C)n1C | 11.7% |
| COc1cc(CN2CCN(c3ccccn3)CC2)cc(OC)c1O | 19.3% |
| CC(=O)NC(c1cccs1)c1cc(Cl)c2cccnc2c1O (stereo not drawn) | 59.1% (active) |
| CC(C)n1cnc2c(NCc3cccc(C(F)(F)F)c3)nc(Nc3ccncn3)nc21 | 12.6% |
| C=C(C)CN(CC)C(=O)C1CCN(Cc2cc(OC)ccc2OC)CC1 | 33.5% |
| COc1ccc2c(c1)CC(C(=O)Nc1ccc(-c3cn[nH]c3)cc1C(=O)NCc1ccccc1)CO2 (stereo not drawn) | 24.1% |
| C/C(=N\N=C1\NC(=O)CC(C(=O)Nc2cccc(C(=O)O)c2)S1)c1ccccc1 (stereo not drawn) | 7.7% |
| O=c1cc(Cc2n[nH]c(=S)n2-c2ccc(F)cc2)[nH]c(=O)[nH]1 | 8.67% |
| C/C(=N\Nc1nc(C(C)(C)C)cs1)c1ccccc1O | 6.2% |

| Compound | inhibition |
| --- | --- |
| Cc1cc(S(=O)(=O)NCc2ccc3c(c2)OCO3)ccc1-n1cnnn1 | 11.8% |
| CCC(C)(C)C(=O)N1CCN(Cc2ccc3c(c2)OCO3)CC1 | 9.89% |
| Cc1ccc(Nc2nc3nonc3nc2N2CCN(C(=O)c3ccccc3)CC2)cc1Cl | 2.8% |
| O=C(c1ccccc1)N1CCN(Cc2ccc(Cl)cc2)CC1 | 48.9% |
| CCS(=O)(=O)N1CCC(c2nnc(C3CC3)s2)CC1 | 1.6% |
| CCOC(=O)CSc1nc2ccc(Cl)cc2n2cnnc12 | -5.55% |
| CO[C@@H](C1CCCCC1)[C@@H](C)[C@H](OCc1cccc(Br)c1)[C@@H](C)CO | -6.84% |
| COc1ccc(/C=C/C(=O)NCc2ccccc2OC)cc1 | -9.24% |
| COc1ccc(OCCOCCOc2ccc([N+](=O)[O-])cc2Cl)cc1 | 3.66% |
| O=S(=O)(c1ccc(C2Nc3ccc(Cl)cc3C3C=CCC32)cc1)N1CCOCC1 (stereo not drawn) | -9.39% |
| CCCC(=O)NC(c1ccccc1OC)c1cc([N+](=O)[O-])c2cccnc2c1O (stereo not drawn) | 56.2% (active) |
| CC1=C(C#N)C(=O)NC(=O)/C1=C/c1ccc(-c2ccc(Cl)cc2Cl)o1 | 13.9% |
| O=C1C(=O)N(Cc2cccnc2)C(c2cccnc2)/C1=C(/O)c1ccccc1 (stereo not drawn) | 5.16% |
| c1ccc(CC2CCN(c3nc4ccccc4n4cnnc34)CC2)cc1 | -0.95% |
| CCOC(=O)N1CCN(Cc2cc(Br)c(OC)cc2OC)CC1 | 8.78% |
| Cc1cnc(C)c(-c2ccc3c(c2)CC(CNC(=O)/C=C/c2cccc(F)c2F)O3)n1 (stereo not drawn) | 10.3% |
| CCOC(=O)c1c(NC(=O)CSc2nnc(CNC(=O)c3cccc(OC)c3)n2C)sc2c1CCCCC2 | -18.6% |
| COc1cc(CN2CCN(Cc3ccccc3Br)CC2)cc(OC)c1 | 89.3% (active) |
| Cc1ccc(C2=NN3C(=N)/C(=C/c4ccco4)C(=O)N=C3S2)cc1 | -3.9% |
| N#CC1=C(SCC(=O)Nc2cccc(F)c2)NC(=O)CC1c1ccccc1F (stereo not drawn) | 3.64% |
| CCc1ccc(NC(=O)C(=O)NCCCN2CCOCC2)cc1 | 12.7% |
| O=C1N=C(N2CCCC2)S/C1=C/c1ccc(-c2ccccc2[N+](=O)[O-])o1 | 18.4% |
| Cc1ccc(CS(=O)(=O)CCC(=O)NCc2ccc(F)cc2)cc1 | 9.88% |
| CCOC(=O)COc1cccc2c1CCN(Cc1ccccc1)C2=O | -3.19% |
| CCOc1ccccc1NC(=O)c1ccccc1NC(=O)c1ccc(OC)cc1 | -3.48% |

| Compound | inhibition |
| --- | --- |
| COc1cccc(OC)c1C(=O)NNC(=O)c1cccc(C)c1O | -15.2% |
| COCCNC(=O)Nc1ccc2nc(-c3ccco3)c(-c3ccco3)nc2c1 | 87.1% (active) |
| CCC1CN(Cc2ccccn2)Cc2ccc(Cl)cc2O1 (stereo not drawn) | -11.7% |
| CCOc1cc(CN2CCN(Cc3ccccn3)CC2)ccc1OC | 62.3% (active) |
| OCCOCCN1CCN(Cc2ccc(Cl)cc2)CC1 | 82.7% (active) |
| CCc1ccc(NC(=O)Nc2ccccc2)cc1 | 7.42% |
| Cn1c(=NC(=O)COc2ccccc2)sc2cc(S(C)(=O)=O)ccc21 | 52.2% (active) |
| CCN(CC)c1ccc(C2C3=C(CC(C)(C)CC3=O)Nc3ccccc3N2C(=O)Cc2ccccc2)cc1 (stereo not drawn) | 2.82% |
| CC(C)(C)NC(=O)N1CCN(c2cc(N3CCCC3)ncn2)CC1 | 5.52% |
| O=C(O)CN1C(=O)/C(=C\c2cccc(C(=O)O)c2)SC1=S | 58.4% (active) |
| COc1cccc2c1OC1(CCN(C(=O)Cc3cccs3)CC1)OC2 | 0.59% |
| COc1ccc(OC)c(-n2nnnc2SCC(=O)N2CCc3ccccc32)c1 | 9.95% |
| CCOC(=O)C1CCCN(Cc2ccc(F)cc2)C1 (stereo not drawn) | 12.6% |
| CNC(=O)NC(=O)CSc1ncnc2sc(-c3ccccc3)cc12 | 9.51% |
| CCOc1ccc(OCCN2CCNCC2)cc1 | 12.2% |
| C[C@@H]1CN(Cc2nnnn2CC(=O)N2CCc3ccccc3C2)C[C@H](C)O1 | 12.1% |
| O=S(=O)(/C=C/c1ccccc1)N1CCN(CCc2ccncc2)CC1 | 3.78% |
| COc1cc2nc(-c3cccc(C(C)=O)c3)nc(Nc3ccc(N4CCOCC4)cc3)c2cc1OC | 1.79% |
| CCN(C(=O)Cc1nc(N)n[nH]1)C1(C(=O)Nc2ccc(C)cc2)CCCCC1 | 63% (active) |
| COC(=O)CSCC(=O)Nc1cc(C(F)(F)F)ccc1Cl | 3.79% |
| COc1cc(C=O)ccc1OCC(=O)c1ccc(C)c(C)c1 | 11.1% |
| Cn1c(=O)n(Cc2cc3c(cc2Cl)OCO3)c2cccnc21 | 13.7% |
| Cc1cc(NC(=O)CSc2ccc(-c3ccccn3)nn2)no1 | 78.7% (active) |
